Source: PubChem (The Scripps Research Institute Molecular Screening Center)
DAX1 inh-1 = NR0B1 (DAX1) inhibition; P51843; HEK293 Gal4-DAX1 luciferase reporter, luminescence; inhibition, % at 6.75 µM; 340,000 compounds, 0.99% hits; AID 504766;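 active = inhibition above the mean over all tested compounds plus 3 SD, cut at about 4.2% in these data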;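 also: 0% = DAX1-transfected cells with DMSO and 100% = empty-vector control cells with DMSO; inhibition shows as a rise in luminescence from relieved DAX1 repression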
Target sequence (P51843 207-470 limits assumed): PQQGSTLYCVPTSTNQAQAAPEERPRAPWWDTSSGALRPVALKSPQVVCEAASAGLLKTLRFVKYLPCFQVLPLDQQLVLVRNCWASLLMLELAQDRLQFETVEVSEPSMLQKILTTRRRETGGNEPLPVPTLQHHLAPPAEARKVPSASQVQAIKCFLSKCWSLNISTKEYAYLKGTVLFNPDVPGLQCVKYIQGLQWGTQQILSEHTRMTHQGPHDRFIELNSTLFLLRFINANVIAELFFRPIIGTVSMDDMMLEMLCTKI
GAA850 FXN act = frataxin GAA850 promoter activation; HEK293 lucGAA850 FXN promoter luciferase reporter, 24 h; percent of 10 µM SAHA response; activation, % at 6 µM; 360,000 compounds, 0.56% hits; AID 540364;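 active = activation above the average of all compounds screened plus 3 SD, cutoff fixed separately per campaign, cut at about 7.5% in these data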;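 also: 0% = DMSO wells and 100% = 10 µM SAHA wells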
DAX1 inh-2 = blocks DAX1 repression of SF-1 activated StAR promoter | inhibition, % at 6.8 µM | HEK293T StAR-luciferase reporter, SF-1/DAX-1 repression relief | 370,000 compounds, 1.1% hits | AID 652010;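 active = inhibition above the mean over all tested compounds plus 3 SD, cut at about 3.6% in these data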;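 also: 0% = DAX-1 cells with DMSO and 100% = cells lacking DAX-1 with DMSO; higher inhibition means more luminescence from relief of DAX-1 repression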
hgDAF-12 ag = agonists of H. glycines DAF-12 nuclear receptor; HEK293 GAL4-hgDAF12 UAS-luciferase reporter, agonist luminescence; normalized to butyrate control; activation, % at 6.8 µM; 370,000 compounds, 1.8% hits; AID 687014;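 active = activation above a cutoff set at the mean of all screened compounds plus 3 SD, cut at about 10% in these data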;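 also: 0% = DMSO wells and 100% = sodium butyrate wells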
ssDAF-12 act = activators of S. stercoralis DAF-12 nuclear receptor. HEK293 ssDAF-12/GRIP1 lit1-tk-luc reporter, luminescence; % of 3 µM dafachronic acid response. activation, % at 6.8 µM. 370,000 compounds, 1% hits;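 active = activation above the mean over all tested compounds plus 3 SD, cut at about 0.9% in these data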;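 also: 0% = DMSO-only wells and 100% = 3 µM delta7-dafachronic acid wells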
hcDAF-12 act = activators of H. contortus DAF-12 nuclear receptor; 370,000 compounds, 1.4% hits; AID 652067; HEK293 hcDAF-12 lit1-tk-luc reporter, luminescence; 0% DMSO, 100% Δ7-dafachronic acid; activation, % at 6.8 µM;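 active = activation above the mean of all tested compounds plus 3 SD, cut at about 5.5% in these data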;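 also: 100% = response to 3 µM Δ7-dafachronic acid high control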
An asterisk follows results filed as active; x = no result given. Rows were chosen to be rich in hits. Some 4.5% of all compounds tested hit in one or more screens of this group.

SMILES	DAX1 inh-1	GAA850 FXN act	DAX1 inh-2	hgDAF-12 ag	ssDAF-12 act	hcDAF-12 act
CCCc1nc2ccc(Cl)cn2c1Cc1ccsc1	x	x	0.3	-0.7	1.0*	0.9
O=C(COc1ccc(C2SCCS2)cc1)NNC(=O)C(Cl)Cl	5.9*	2.2	0.2	1.2	0.1	0.1
O=c1[nH][nH]cc1C=Nc1ccc(Oc2ccccc2)cc1	0.5	-1.0	0.3	1.3	6.9*	-2.0
Cc1[nH]c2ccccc2c1C(=O)COC(=O)c1ccc([N+](=O)[O-])s1	-0.9	0.0	0.5	1.4	1.0*	4.0
Clc1cccc(-c2nc3c4ccccc4ccn3c2Cc2ccsc2)c1	x	x	2.2	10.4	3.3*	6.0*
COc1ccccc1Cc1c(-c2ccc(OC)c(OC)c2)nc2c3ccccc3ccn12	x	x	-2.8	-1.1	-0.7	2.8
CC(=O)Nc1cccc(-c2nc3ccccc3s2)c1	0.2	6.5	1.6	11.3*	-0.2	1.4
CCOC(=O)[C@@]12CN(C(=O)OC(C)(C)C)CC=C1N(Cc1ccc(OC)cc1)C(=O)[C@H]2CC(=O)NCCCCc1ccccc1	x	x	0.2	-1.2	-1.9	-2.9
Fc1ccc(C2=Nn3c(nnc3C3CCCCC3)SC2)cc1	x	x	-0.1	-0.6	-1.4	-3.2
CC(C)(C)c1ccc(-c2nnc(SCC(=O)c3ccc4ccccc4c3)n2-c2ccc(Cl)cc2)cc1	x	x	-0.2	-2.9	-1.2	2.1
O=C(NC1CCCC1)C1(C(=O)C2CC2)CC(c2ccccc2C(F)(F)F)=NO1 (stereo not drawn)	x	x	-0.2	-1.2	-0.9	1.2
C=CCOC(=O)c1sc(NC(=O)c2ccco2)nc1C	1.6	5.1	2.8	10.7*	-0.5	4.6
CC(C)CN1C(=O)[C@@]2(CC(=O)N(C)C2c2ccccc2)c2cc(-n3cc(CO)nn3)ccc21 (stereo partly drawn)	x	x	0.3	1.8	-0.9	-1.6
O=C(CCC(=O)c1ccc[nH]1)c1ccc(Cl)cc1	2.9	2.5	1.0	12.2*	-0.5	6.0*
COC(=O)C1CN(Cc2cn(Cc3ccc(OC)cc3)nn2)CCS(=O)(=O)N1Cc1ccc(OC)cc1 (stereo not drawn)	x	x	-1.5	-0.5	-1.8	-0.7
Cc1ccc(-n2nc3ccc(N)cc3n2)cc1C	1.8	-2.6	0.8	4.5	0.3	5.8*
Cc1cccc(-c2cccc3c4c([nH]c23)[C@@H]2C[C@H](N(C)C(=O)c3ccccc3F)[C@H]([C@H](C)O)CN2CC4)c1	x	x	-0.3	-1.2	-1.9	1.5
Cn1c(COc2ccccc2Br)nc2ccccc21	6.0*	6.3	1.6	9.6	0.8	4.4
CCOc1ccc(CCNC(=O)c2cc3ccsc3n2C)cc1OCC	x	x	-1.7	-2.8	-1.6	-5.8
COc1ccc(NC(=O)Nc2cccc(OC)c2)cc1	0.4	2.9	1.8	7.3	-0.8	1.7
NC(CO)(CO)COCc1ccccc1	0.5	1.3	-0.3	-0.2	1.3*	1.8
O=c1c2ccccc2oc2cc(-c3ccc4[nH]ccc4c3)ccc12	-1.9	-0.1	0.2	11.2*	-0.4	3.0
COc1ccc2cc3c(N)nn(C(=O)c4ccc(F)cc4)c3nc2c1	0.3	-7.1	0.1	11.9*	-1.6	-1.3
O=C(N/N=C/c1cccnc1)c1cc(-c2ccccc2)nc2ccccc12	-1.1	2.4	-0.5	-0.1	-1.3	-1.3
N#CCc1cc2ccc3cccc4ccc(c1)c2c34	7.0*	3.9	-0.1	-1.9	-1.4	-0.3
SMILES	DAX1 inh-1	GAA850 FXN act	DAX1 inh-2	hgDAF-12 ag	ssDAF-12 act	hcDAF-12 act
COc1ccccc1C=NN=C1c2ccccc2-c2ccccc21	1.1	-0.4	-0.8	-1.3	0.3	0.6
CCCCN(C(C)=O)c1c(CC)nc2ccc(C(=O)Nc3cccc(OCC(=O)N(C)C)c3)cn12	x	-0.8	-0.7	-2.0	-1.1	-1.4
COCCNC(=O)c1cn(C)c2ccc(S(=O)(=O)N(C)C3CCCCC3)cc2c1=O	6.5*	-1.7	0.0	-2.4	-1.5	-1.5
Cc1cccc(-n2ncc3c(NCc4cccs4)ncnc32)c1	0.3	3.4	1.9	8.5	1.2*	1.1
Cc1ccc(C(=O)N2CCC[C@@H]2C(=O)N2CCC[C@H]2C(=O)NCc2ccccc2)cc1	x	x	-0.3	-0.4	-0.6	-1.4
O=C(CNS(=O)(=O)c1ccc(Br)s1)N1CCN(c2ccccn2)CC1	x	x	-1.6	-1.6	-1.9	-1.3
